HT1080 IDH1KD tx = HT-1080 IDH1 knockdown cell toxicity (counter line); HT-1080 IDH1 knockdown viability, ATP luminescence, 48 h; Potency, µM (top dose mostly 46.1 µM), actives largely listed as cytotoxic; 360,000 compounds, 2% hits
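Viability of IDH1-knockdown HT-1080 fibrosarcoma cells was assessed by CellTiter-Glo after 48 h at 37 °C with titrated compound; concentration-effect curves were classified by fit quality and response size.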
TDP1 cell CPT = DT40-hTDP1 cell growth loss with CPT. chicken DT40 Tdp1-/-;hTDP1 cells + 20 nM CPT, ATP luminescence, 48 h. Potency, µM (doses to about 46.2 µM), hits mostly inhibitors. 420,000 compounds, 12% hits; further: nearly all actives have a fitted effect of over 55% in size
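Chicken DT40 Tdp1-/- cells stably complemented with human TDP1 were seeded at 400 cells/well in medium containing 20 nM camptothecin, exposed to pin-transferred compounds, and grown at 37 °C for at least 48 hr. Viability was read as ATP luminescence.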
12-LOX inh = blocks human arachidonate 12S-lipoxygenase; P18054; Potency, µM (highest dose often 108 µM), hits mostly inhibitors; purified 12hLO, xylenol orange hydroperoxide absorbance; 580,000 compounds, 1.1% hits
Target sequence (P18054 whole entry, looked up): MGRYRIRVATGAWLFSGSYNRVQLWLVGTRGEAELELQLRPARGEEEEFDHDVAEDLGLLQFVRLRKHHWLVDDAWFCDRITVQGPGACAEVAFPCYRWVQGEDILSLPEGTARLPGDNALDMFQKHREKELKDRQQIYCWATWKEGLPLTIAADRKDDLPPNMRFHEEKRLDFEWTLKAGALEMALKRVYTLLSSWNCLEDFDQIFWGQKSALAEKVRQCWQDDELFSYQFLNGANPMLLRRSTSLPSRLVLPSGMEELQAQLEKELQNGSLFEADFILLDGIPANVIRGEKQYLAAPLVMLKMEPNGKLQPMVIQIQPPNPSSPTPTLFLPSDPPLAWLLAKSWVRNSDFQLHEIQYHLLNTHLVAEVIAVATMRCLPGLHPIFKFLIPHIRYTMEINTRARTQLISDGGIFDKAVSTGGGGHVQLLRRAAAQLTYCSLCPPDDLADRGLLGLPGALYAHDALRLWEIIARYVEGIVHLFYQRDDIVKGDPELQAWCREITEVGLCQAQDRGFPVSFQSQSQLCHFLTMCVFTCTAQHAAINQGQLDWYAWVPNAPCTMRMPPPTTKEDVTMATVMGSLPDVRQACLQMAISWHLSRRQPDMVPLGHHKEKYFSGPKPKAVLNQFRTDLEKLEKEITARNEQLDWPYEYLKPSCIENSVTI
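Purified human 12hLO (150 nM final) in 25 mM Hepes, 0.01% Triton X-100, pH 7.0 was preincubated 15 min at room temperature with compound. Then 40 uM arachidonic acid was added, 30 min. Hydroperoxide was read by Fe-XO absorbance ratio 573/405 nm.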
HT1080-NT tox = kills 2HG-producing HT-1080-NT fibrosarcoma cells. AID 686970. 360,000 compounds, 1.6% hits. HT-1080-NT fibrosarcoma viability, CellTiter-Glo ATP luminescence, 48 h. Potency, µM (titrated, usually from 46.1 µM), hits mostly cytotoxic;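 further: NT is the 2HG producing partner of a matched IDH1 knockdown line; nearly all actives have a fitted effect of over 55% in size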
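Fibrosarcoma NT cells, 750 per well in 5% FBS RPMI, were exposed to compound for 48 hours. Viability: CellTiter-Glo luminescence.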
DT40 TDP1 no CPT = qHTS for Inhibitors of human tyrosyl-DNA phosphodiesterase 1 (TDP1): qHTS in cells in absence of CPT. DT40 Tdp1-/- hTDP1 cells, no CPT, ATP luminescence, 48 h. Potency, µM (top dose mostly 46.2 µM), hits mostly inhibitors. 420,000 compounds, 15% hits. AID 686978, 2013; further: nearly all actives have a fitted effect of over 55% in size
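No-CPT arm: Tdp1-/-;hTDP1 DT40 cells (400/well) plus compounds, incubated ≥48 hr at 37 °C. Readout CellTiter-Glo luminescence.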
IL-1B inflam inh = inflammasome signaling inhibition, IL-1 beta readout; THP-1 LPS/ATP IL-1B secretion, AlphaLISA, 16 h; stronger effect = lower value; activity change, % at 57.5 µM; 360,000 compounds, 4.7% hits; in the data active means activity change below about -50%; inconclusive means mostly about -30% to -49%
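THP-1 cells pretreated 1 hr with compounds (up to 57.5 uM final), then stimulated with LPS (250 ng/mL final) plus ATP (1.25 mM final); secreted IL-1B measured by AlphaLISA after 16 hr, decreased signal indicating inhibition.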
Hits are given with their value; 0 = inactive; ? = inconclusive; - = no result given; [ ] = another dose, or the depositor's remark. The full list was thinned out, with hits kept by preference. Unless noted, the call rests on the fitted dose curve; in most records, active means well fitted curve in the direction sought with a large enough effect; inconclusive means small, poorly fitted or top-dose-only effect, or another doubt; inactive means no such curve, though single readings can be large; an effect the other way counts as inactive or inconclusive.

SMILES	HT1080 IDH1KD tx	TDP1 cell CPT	12-LOX inh	HT1080-NT tox	DT40 TDP1 no CPT	IL-1B inflam inh
Cc1ccc(CSc2nc(-c3ccc(C(C)(C)C)cc3)nc3cc(=O)[nH]n23)cc1	-	?	0	-	?	-
CC(C)(C)c1nnc2sc(SCC(=O)N3CCCc4ccccc43)nn2c1=O	0	?	0	0	23µM	0
COc1ccc(/C=C/C(=O)C2(O)CCCCC2)cc1	?	?	?	0	?	-92.4
COc1ccc(-c2csc3ncn(-c4ccc(Cl)cc4)c(=O)c23)cc1OC	-	-	0	-	-	-
NC(=O)N/N=C/c1cccc([N+](=O)[O-])c1	-	-	0	-	-	-
CCc1nc(Nc2ccc(OC)c(OC)c2)c2nnn(Cc3ccccc3Cl)c2n1	?	0	0	0	16µM	-65
CC(=O)Nc1cc(-c2cccc(C(=O)NCCN(C)C)c2)cn2c(-c3ccc(C(C)=O)cc3)cnc12	?	?	0	18µM	21µM	0
COc1cccc2[nH]c(C(=O)NCc3ccc4c(c3)CCN4C(=O)c3ccc(F)cc3)cc12	-	?	0	-	?	-
C[S+](=O)([O-])N1Cc2ccccc2CC2(CCCN2CC2CCCC2)C1 (stereo not drawn)	-	-	0[6.33 µM]	-	-	-
CC(=O)N1CCC2(C1)C(=NC1CCCC1)NC(=O)N2c1cccnc1 (stereo not drawn)	-	-	0	-	-	-
Fc1ccccc1/C=N/N1CCN(Cc2ccccc2Cl)CC1	0	?	13µM	0	?	0
CC(Sc1nnc(Nc2ccccc2)s1)C(=O)NC1CCCc2ccccc21 (stereo not drawn)	0	?	?	0	23µM	0
CC1(C)c2ccccc2N2CC(=O)NC21/C=C/c1ccco1 (stereo not drawn)	0	?	?	0	23µM	0
COc1cc2nc(Nc3cccc(C)c3)nc(N)c2cc1OC	-	12µM	0	-	3.3µM	-
COCCn1c(C)cc(C(=O)CSc2ccc(NC(C)=O)cc2)c1C	0	0	0	0	0	0
COc1cc(Cl)c(NC(=O)CN(C)S(=O)(=O)c2ccc3[nH]c4c(c3c2)CCCC4)c(OC)c1	-	23.1µM	0	-	18.4µM	-
CCc1ccc2oc(=O)cc(CN3CCC4(CC3)OCCO4)c2c1	-	-	0	-	-	-
COc1ccc(/C=N/Nc2cc(C)nc3ccccc23)cc1	?	?	0	18.4µM	?	-106.9
C=CCNc1nc2c(c(=O)[nH]c(=O)n2C)n1CCCC	-	-	0	-	-	-
Cc1cccc(C2NC(c3cccc(C)c3)C([N+](=O)[O-])C(C)(C)C2[N+](=O)[O-])c1 (stereo not drawn)	0	?	0	0	16µM	0
COc1ccc(Br)cc1COC(=O)COc1ccc(C(C)=O)cc1	-	-	0	-	-	-
Cc1ccc(S(=O)(=O)Nc2nc3ccccc3nc2Nc2ccc(F)cc2)cc1	-	-	0	-	-	-
COc1ccccc1-c1ccc(=O)n(Cc2ccccc2F)n1	-	-	0	-	-	-
COc1ccc(CN2C[C@@H](CO)O[C@@H](n3cnc4c(N5CCCC5)ncnc43)C2)cc1	0	?	0	0	?	0
COc1ccc(CCNc2ncnc3c2c(-c2ccccc2)cn3-c2ccc(F)cc2)cc1OC	-	15µM	0	-	15µM	-
SMILES	HT1080 IDH1KD tx	TDP1 cell CPT	12-LOX inh	HT1080-NT tox	DT40 TDP1 no CPT	IL-1B inflam inh
CCc1ccccc1N1CCN(S(=O)(=O)c2ccc(F)c(C)c2)CC1	0	?	?	0	20.6µM	0
COC(=O)c1ccc(/C=C/C(=O)O)cc1	0	0	0	0	0	0
Cn1ncc(C#N)c1/N=C/N(Cc1ccccc1)Cc1ccccc1	0	14.6µM	0	0	?	0
Cc1ncsc1CCC(=O)N1CCCC(c2nc(-c3ccncc3)ncc2-c2ccccc2)C1 (stereo not drawn)	-	0[9.04 µM]	0	-	20.6µM	-
CCc1cccc2cc(C(=O)O)[nH]c12	-	-	0	-	-	-
C1CCc2c(c(N3CCOCC3)nc3sc4c(N5CCOCC5)nnnc4c23)C1	0	0	0	0	0	0
COc1ccc(-c2c(-c3cc(OC)cc(OC)c3)sc3ccc(OC)cc23)cc1	0	0	0	0	0	0
CCCCn1c(NCc2ccc3c(c2)OCO3)nc2ccccc21	0	?	0	0	26µM	-51
CN1CCc2c(OCC(=O)N3CCC(Cc4ccccc4)CC3)cccc2C1=O	0	20.6µM	0	0	18.4µM	?
COc1ccc(-n2nc(C)c([C@H]3C=C[C@@H](OC(=O)Nc4ccc(Br)cc4)C3)c2C)cc1	-	-	0	-	-	-
Cc1cccc(C)c1NC(=O)C(c1ccccc1)n1c(=O)c(-c2ccccc2)nc2ccccc21 (stereo not drawn)	0	?	0	0	16.4µM	0
CCN(CC)CCNc1ccc(CO)c2oc3cc(Cl)ccc3c(=O)c12	0	23.1µM	?	?	10.3µM	0
S=C(Nc1ccccc1)Nc1nc2ccccc2n1CCOc1ccccc1	?	18.4µM	?	?	16.4µM	-105.8
CCCCCCCCCC[n+]1cccc(C(=O)N(CC)CC)c1	0	8.2µM	0	0	2.9µM	0
COc1cc(-c2noc(-c3ccc(S(=O)(=O)N4CCOCC4)o3)n2)ccc1OC(C)C	-	-	0	-	-	-
COc1ccc(-c2noc(-c3cccn3CC(=O)N3CCC(C)CC3)n2)cc1F	-	-	0	-	-	-
CCc1ccc(N2C(=O)N(CC(=O)C(C)(C)C)c3ccccc3S2(=O)=O)cc1	-	13µM	0	-	21µM	-
O=C(Cn1ncc(Cl)c(Cl)c1=O)N1CCc2ccccc21	2.9µM	4.6µM	0	4.6µM	6.5µM	-109
N#Cc1cccc(NC(=O)CNc2ccccc2C(N)=O)c1	-	-	0	-	-	-
CN(C(=O)CSc1nnc(-c2ccccc2)c(-c2ccccc2)n1)C1CCS(=O)(=O)C1 (stereo not drawn)	0	16µM	0	0	21µM	0
COc1ccc(-c2sc(Nc3ccccc3)n[n+]2-c2ccc(F)cc2)c(C)c1C	0	7.3µM	?	?	10µM	0
CCc1nnc([C@@H]2CC(F)(F)CN2C(=O)COc2ccccc2)o1	-	-	0	-	-	-
